Hits are enriched below; roughly 2.7% of the tested compounds scored in any of these assays.
GLP-1R agonist = qHTS of GLP-1 Receptor Agonists. Glucagon-like peptide 1 receptor (Homo sapiens), P43220. HEK293 GLP-1R CRE-luciferase, luminescence, 4-6 h; cells express a hypersensitive GLP-1R form. Potency, µM (titrated, usually from 45.6 µM), most hits filed as activators. 380,000 compounds, 0.007% hits. AID 624172, 2012
TrxR1 substrate = qHTS Assay for Substrates of Mammalian Selenoprotein Thioredoxin Reductase 1 (TrxR1): qHTS | Thioredoxin reductase 1, cytoplasmic (Rattus norvegicus), O89049 | purified TrxR1 substrate turnover, NADPH consumption readout | Potency, µM (series often up to 114 µM) | 390,000 compounds, 0.01% hits; also: nearly all actives have a fitted effect of over 50% in size
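Rat TrxR1, dispensed at 90 nM, was prereduced with 400 uM NADPH (final) for 5 min at ~22 deg C, then incubated with compound 15 min before 400 uM selenite. A first-read NADPH fluorescence drop versus no-compound background flagged substrates.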
GLP-1R inv ag = qHTS of GLP-1 Receptor Inverse Agonists (Inhibition Mode). Glucagon-like peptide 1 receptor (Homo sapiens), P43220. HEK293 GLP-1R CRE-luciferase, luminescence, 24 h; GLP-1R form is constitutively active. Potency, µM (titrated, usually from 38.3 µM), usual class: inhibitors. 410,000 compounds, 1.6% hits. AID 624417, 2012; also: nearly all actives have a fitted effect of over 55% in size
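Cells are plated, allowed 12 hours at 37 deg C, then treated with compounds for 24 hr before luciferase detection reagent is added and luminescence is read after 12 min at room temperature. The HEK293 line carries constitutively active GLP-1R with a cAMP-responsive reporter.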
IDH1 R132H inh = qHTS for Inhibitors of mutant isocitrate dehydrogenase 1 (IDH1): qHTS; IDH1-R132H enzyme, NADPH consumption, diaphorase/resazurin fluorescence; Potency, µM (doses to about 76.6 µM), usual class: inhibitors; 390,000 compounds, 0.093% hits; also: nearly all actives have a fitted effect of over 65% in size
Target sequence (O75874 whole entry R132H, stated change not applied): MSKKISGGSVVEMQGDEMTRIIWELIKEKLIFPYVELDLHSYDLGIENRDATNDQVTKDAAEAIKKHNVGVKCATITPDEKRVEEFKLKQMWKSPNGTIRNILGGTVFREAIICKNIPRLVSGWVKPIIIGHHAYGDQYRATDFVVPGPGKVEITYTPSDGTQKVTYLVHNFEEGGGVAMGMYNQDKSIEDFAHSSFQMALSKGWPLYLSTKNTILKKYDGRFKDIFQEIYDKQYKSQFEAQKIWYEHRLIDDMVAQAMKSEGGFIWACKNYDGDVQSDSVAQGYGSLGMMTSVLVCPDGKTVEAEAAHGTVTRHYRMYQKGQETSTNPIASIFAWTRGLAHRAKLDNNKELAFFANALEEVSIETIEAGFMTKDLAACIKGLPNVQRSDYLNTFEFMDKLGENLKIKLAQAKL
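IDH1-R132H (0.5 ug/mL) preincubated 30 min with compound, then NADPH (0.016 mM) and alpha-KG (2 mM) added; 80 min at RT, pH 7.5. Remaining NADPH coupled via diaphorase/resazurin to fluorescence (540/590 nm); concentration-response curves normalized to no-enzyme control.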
rTrxR1 inhibitor = qHTS Assay for Inhibitors of Mammalian Selenoprotein Thioredoxin Reductase 1 (TrxR1): qHTS; Thioredoxin reductase 1, cytoplasmic (Rattus norvegicus), O89049; recombinant rTrxR1, NADPH fluorescence consumption, selenite substrate; Potency, µM (titrated, usually from 114 µM), most hits filed as inhibitors; 390,000 compounds, 1% hits; AID 588453, 2011; also: nearly all actives have a fitted effect of over 65% in size
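Rat TrxR1 (90 nM in the dispensed reagent) was pre-reduced with 400 uM NADPH for 5 min at room temperature, then incubated with compound for 15 min. After 400 uM selenite was added, NADPH fluorescence (Ex 340/Em 450 nm) was followed for 8 min.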
HEK293 tox = qHTS of GLP-1 Receptor Inverse Agonists: Cytotox Screen; HEK293 cAMP-luciferase reporter cells, luminescence, 24 h; Potency, µM (doses to about 38.3 µM), usual class: inhibitors; 410,000 compounds, 0.13% hits; AID 624418, 2012;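 also: loss of luciferase light is scored as toxicity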
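Here, cytotoxicity is scored as loss of luminescence. The MLSMR collection was tested on cells seeded in medium containing 10% Nu serum, with a 24 hr compound exposure preceded by 12 hours of culture.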
Each line names hits and unclear results; the compound was inactive in the other large screens. Calls follow the shape of the dose curve; as a rule, active = well fitted curve in the direction sought with a large enough effect; inconclusive = small, poorly fitted or top-dose-only effect, or another doubt; inactive = no such curve, though single readings can be large; an effect the other way counts as inactive or inconclusive.

O=C(NC(NNc1ccc([N+](=O)[O-])cc1)(C(F)(F)F)C(F)(F)F)c1ccccc1Cl	rTrxR1 inhibitor 3.2µM
Cc1cc(C)n(CC(O)Cn2c3ccc(Br)cc3c3cc(Br)ccc32)c(=O)n1 (stereo unspecified)	GLP-1R inv ag 11µM
O=S(=O)(c1cccc(C(F)(F)F)c1)N1CCC(c2cc(-c3cccc4ccccc34)n[nH]2)CC1	GLP-1R inv ag 8.9µM
Oc1[nH]c2c(Cl)cc(Cl)cc2c1N=NC(=S)NCC1CCCO1 (stereo unspecified)	GLP-1R inv ag inconclusive, HEK293 tox 4µM
CS(=O)(=O)n1nc(OC(=O)c2cccs2)cc1N	rTrxR1 inhibitor inconclusive
COc1ccc(C(=O)/C=C/C(=O)N(CC(=O)NC2CCCCC2)Cc2cccs2)c(O)c1	rTrxR1 inhibitor 1µM
COc1cccc(C(=O)NC(=S)Nc2ccc(N3CCCC3)cc2)c1	GLP-1R inv ag inconclusive, HEK293 tox inconclusive
Cc1c(Cl)cccc1NC(=O)CSc1ccc(-c2ccccn2)nn1	none (no result: GLP-1R agonist)
CCCCn1c(N)c(C(=S)NC(=O)CC(C)C)c(=O)n(C)c1=O	GLP-1R inv ag inconclusive, rTrxR1 inhibitor 56µM
O=c1cc(-c2ccccc2Cl)oc2c(NS(=O)(=O)c3cc(Cl)cc(Cl)c3O)ccc(O)c12	GLP-1R inv ag 3.98µM, HEK293 tox inconclusive
C[C@@H](C(=O)NCC1CC1)[C@H]1C[C@]1(C)[C@H](NC(=O)OCc1ccccc1)c1ccccc1	none
CCOc1ccc(CNC(=O)C2CCN(Cc3cc4ccccc4n3Cc3ccccc3C)CC2)cc1	GLP-1R inv ag 7.08µM (no result: GLP-1R agonist)
COc1ccccc1NC(=O)Nc1nc(CC(=O)N2CCN(c3ccccc3F)CC2)cs1	GLP-1R inv ag 10µM
O=C(/C=C/c1ccco1)NC(=S)Nc1cccc([N+](=O)[O-])c1	rTrxR1 inhibitor 20µM, HEK293 tox inconclusive
CC(=O)/C=C\c1cn(-c2ncc(C(F)(F)F)cc2Cl)c2ccccc12	GLP-1R inv ag inconclusive
CNc1ccc(/C=C2\C=Cc3ccccc32)cc1Cl	none (no result: GLP-1R agonist, GLP-1R inv ag, IDH1 R132H inh, HEK293 tox)
COc1ccccc1NC(=O)Cc1csc(NC(=S)Nc2ccccc2)n1	GLP-1R inv ag inconclusive, rTrxR1 inhibitor inconclusive, HEK293 tox inconclusive
COc1cccc(-n2c(SC)nnc2-c2c[nH]c3ccccc23)c1	none
CCc1[nH]nc2c1C(Cc1ccccc1)C(C#N)=C(N)O2 (stereo unspecified)	rTrxR1 inhibitor inconclusive
O=C(CCSc1ccccn1)c1ccccc1	rTrxR1 inhibitor 2µM
O=C(Nc1ccc2nc(-c3ccco3)[nH]c2c1)c1cccs1	rTrxR1 inhibitor 70.8µM
O=C(Nc1cc(-c2ccccc2)nn1C1CCCCC1)c1ccc(Cl)cc1	GLP-1R inv ag 10µM, rTrxR1 inhibitor inconclusive
Cn1cc(C(=O)NCc2ccccc2)c(=O)c2cc(S(=O)(=O)N3CCOCC3)ccc21	none (no result: GLP-1R agonist)
Cc1ccc(Cl)cc1N1CCN(C(=O)CSc2cc(=O)n(C)c3ccccc23)CC1	GLP-1R inv ag 10µM (no result: GLP-1R agonist)
CC1(C)O[C@@H]2C[C@H]3[C@@H]4CCC5=CC(=O)C=C[C@]5(C)[C@@]4(F)[C@@H](O)C[C@]3(C)[C@]2(C(=O)CO)O1	none
O=C(Cc1ccccc1)NCC(=O)OCC(=O)c1ccc2ccccc2c1	none (no result: GLP-1R agonist, GLP-1R inv ag, IDH1 R132H inh, HEK293 tox)

Screening results (PubChem)
